Most compounds without a hit are left out; they make up all but 5.9% or so of the library.
Gal4-VP16 FLuc – inhibits Gal4-VP16 luciferase reporter, ROR gamma counter-screen. Potency, µM (series often up to 53.6 µM), actives largely listed as inhibitors. Drosophila S2 Gal4-VP16 UAS-luciferase, luminescence, 20 h. 3.5% of 310,000 active;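 note: Gal4-VP16 expression switched on by copper sulfate through the metallothionein promoter; nearly all actives have a fitted effect of over 50% in size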
RORgamma inh – blocks mouse ROR gamma transcriptional activity | 5.4% of 310,000 active | Drosophila S2 Gal4-RORgamma UAS-luciferase reporter, 20 h | Potency, µM (titrated, usually from 53.6 µM), usual class: inhibitors | P51450 | AID 2551; note: nearly all actives have a fitted effect of over 60% in size
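Compounds are pin-transferred onto Drosophila Schneider cells expressing a copper-inducible Gal4–ROR gamma transactivation domain fusion. After 1 hr, copper sulfate is added to 700 uM final; luciferase is read 20 hr later.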
rTrxR1 inhibitor – inhibitors of rat thioredoxin reductase 1; recombinant rTrxR1, NADPH fluorescence consumption, selenite substrate; 1% of 390,000 active; AID 588453; Potency, µM (top dose mostly 114 µM), usual class: inhibitors; note: nearly all actives have a fitted effect of over 65% in size
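Rat TrxR1 (90 nM in the dispensed reagent) was pre-reduced with 400 uM NADPH for 5 min at room temperature, then incubated with compound for 15 min. After 400 uM selenite was added, NADPH fluorescence (Ex 340/Em 450 nm) was followed for 8 min.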
GALK inhibitor – blocks human galactokinase activity; P51570; Purified GALK, Kinase-Glo residual ATP luminescence; Potency, µM (highest dose often 57.5 µM), actives largely listed as inhibitors; 0.007% of 270,000 active
Target sequence (P51570 whole entry, looked up): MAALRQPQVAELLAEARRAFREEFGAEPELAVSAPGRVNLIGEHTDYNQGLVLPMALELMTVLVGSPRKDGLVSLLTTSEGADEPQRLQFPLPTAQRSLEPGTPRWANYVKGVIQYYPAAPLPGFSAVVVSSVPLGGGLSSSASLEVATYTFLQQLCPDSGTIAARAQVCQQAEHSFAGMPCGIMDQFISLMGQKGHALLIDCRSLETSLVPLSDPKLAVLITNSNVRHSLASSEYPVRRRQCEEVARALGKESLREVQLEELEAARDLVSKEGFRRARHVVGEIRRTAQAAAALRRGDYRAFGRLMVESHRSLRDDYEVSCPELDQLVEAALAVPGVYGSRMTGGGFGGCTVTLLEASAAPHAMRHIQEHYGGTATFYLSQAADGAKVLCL
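Quantitative HTS: GALK 5 nM, ATP 35 uM, galactose 100 uM, 1 h room temperature, then luciferase-based ATP detection.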
TrxR1 substrate – substrates of rat thioredoxin reductase 1; O89049; purified TrxR1 substrate turnover, NADPH consumption readout; Potency, µM (top dose mostly 114 µM); 0.01% of 390,000 active; AID 588456; note: nearly all actives have a fitted effect of over 50% in size
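Rat TrxR1, dispensed at 90 nM, was prereduced with 400 uM NADPH (final) for 5 min at ~22 deg C, then incubated with compound 15 min before 400 uM selenite. A first-read NADPH fluorescence drop versus no-compound background flagged substrates.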
Coupling enz – coupling enzyme interference in Giardia aldolase counter-screen; coupling enzyme system counterscreen, AmpLite Red fluorescence; activity change, negative = inhibition, % at 58.2 µM, hits read low; 0.67% of 290,000 active; AID 2472; in the data active = activity change below about -30%
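Fluorescence at 525 nm excitation and 598 nm emission measured inhibition of the coupled detection system without aldolase. Compounds (at 57.5 uM final) were preincubated 10 min at room temperature with coupling enzyme reagent before a 20 min substrate/AmpLite Red step.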
Large screens that a line does not name were inactive. Unless noted, calls come from the whole dose curve; as a rule, active = well fitted curve in the direction sought with a large enough effect; inconclusive = small, poorly fitted or top-dose-only effect, or another doubt; inactive = no such curve, though single readings can be large; an effect the other way counts as inactive or inconclusive.

COc1cccc(-c2cc(NCc3ccccc3OC)ncn2)c1	none (no result: rTrxR1 inhibitor, GALK inhibitor, TrxR1 substrate)
O=c1c2ccccc2ncn1-c1ccccc1[N+](=O)[O-]	none (no result: Gal4-VP16 FLuc, RORgamma inh)
CC(=O)Nc1ccc(S(=O)(=O)Nc2cccc(S(=O)(=O)N(C)c3ccccc3)c2)cc1	none (no result: Gal4-VP16 FLuc, RORgamma inh, GALK inhibitor, Coupling enz)
CCN(CC)c1ccc(/C=N/NC(=O)CNC(=O)C2COc3ccccc3O2)c(O)c1 (configuration not stated)	Gal4-VP16 FLuc 2.8µM, RORgamma inh 2.8µM
COCCCNC(=S)N/N=C/c1ccc(N(C)C)cc1Cl	Gal4-VP16 FLuc 12.6µM, RORgamma inh 2.24µM
Cc1nnc(SCC(=O)c2cc(C)n(-c3c(C)n(C)n(-c4ccccc4)c3=O)c2C)s1	none
CCOc1ccc(C(=O)NC(=S)Nc2cc(C)ccn2)cc1[N+](=O)[O-]	none
COc1ccc(CCNC(=S)Nc2ccccc2)cc1	Gal4-VP16 FLuc 7.08µM, RORgamma inh 2µM
Cc1ccc2nc(-c3ccc4c(c3)NC(=O)CO4)cn2c1	Gal4-VP16 FLuc inconclusive, RORgamma inh inconclusive
NC(=S)NNc1ccc(Cl)c(Cl)c1	Gal4-VP16 FLuc 10µM, RORgamma inh 6.3µM (no result: GALK inhibitor)
O=c1c2[nH]c3ccccc3c2nc2n1CCS2	none
COc1ccc(Cl)cc1C(=O)Nc1ccc(NC(=O)C(C)C)cc1	none
COc1ccc(C=C2C=C(C(C)(C)C)C(=O)C(C(C)(C)C)=C2)cc1OC	Gal4-VP16 FLuc 4.5µM, RORgamma inh 7.1µM, rTrxR1 inhibitor 11µM
CC(C)(C)C(=O)COC(=O)c1cc(-c2cccnc2)nc2ccccc12	Gal4-VP16 FLuc 35.5µM, RORgamma inh inconclusive
O=C(NN=C1c2ccccc2-c2ccccc21)c1ccccc1Br	Gal4-VP16 FLuc 10µM, RORgamma inh 7.1µM
Fc1ccccc1NC(=S)NCc1ccc(Cl)cc1	Gal4-VP16 FLuc inconclusive, RORgamma inh 11.2µM
CC(C)Cn1c(/C=C/c2ccccc2)nc2ccccc21	Gal4-VP16 FLuc 11.2µM, RORgamma inh 11.2µM
CC1C(=O)NN=C1C(=O)N/N=C\C(Br)=C\c1ccccc1 (configuration not stated)	Gal4-VP16 FLuc 1.58µM, RORgamma inh 1.26µM
O=C(Nc1nncs1)C(Sc1ccccc1)c1ccccc1 (configuration not stated)	RORgamma inh 11µM
Cc1nnc(NC(=O)c2nc(S(=O)(=O)Cc3ccccc3)ncc2Cl)s1	Gal4-VP16 FLuc 13µM, RORgamma inh 7.9µM, rTrxR1 inhibitor 13µM (no result: Coupling enz)
N#CCCN(C(=O)COC(=O)CNC(=O)C12CC3CC(CC(C3)C1)C2)c1ccccc1	none (no result: Gal4-VP16 FLuc, RORgamma inh, GALK inhibitor, Coupling enz)
COC(=O)N/N=C(\C)c1ccccc1OC(F)F	none (no result: GALK inhibitor)
COc1ccccc1CNC(=O)Cn1c(=O)c2cccn2c2cccnc21	none (no result: Coupling enz)
Cc1cccnc1N(C(=O)Nc1ccccc1)C1=NCC(C)(C)S1	Gal4-VP16 FLuc inconclusive, RORgamma inh 10µM
CCC(=O)NC(=S)Nc1cccc(NC(=O)c2ccccc2Cl)c1	RORgamma inh 11.2µM
CC(=O)NC(c1ccc([N+](=O)[O-])cc1)c1c(O)ccc2ccccc12 (configuration not stated)	none
NS(=O)(=O)c1ccc(NC(=S)NC(=O)C2CCCC2)cc1	rTrxR1 inhibitor inconclusive (no result: Coupling enz)
O=C(CCCn1c(=S)[nH]c2cc3c(cc2c1=O)OCO3)N1CCN(c2ncccn2)CC1	RORgamma inh 16µM
CNC(=S)N1CCN(c2cccc(OC)c2)CC1	none
Cc1ccc2[nH]c(=O)c(C(c3nnnn3C3CCCC3)N3CCCc4ccccc43)cc2c1 (configuration not stated)	RORgamma inh inconclusive, rTrxR1 inhibitor inconclusive, Coupling enz -44
COc1cccc([C@@H]2Oc3ccc(Br)cc3C(=O)[C@H]2O)c1	none (no result: rTrxR1 inhibitor, GALK inhibitor, TrxR1 substrate)
Cc1cc(C(=O)CCl)c(C)n1-c1c(C)n(C)n(-c2ccccc2)c1=O	Gal4-VP16 FLuc inconclusive, RORgamma inh inconclusive, rTrxR1 inhibitor 8.9µM
CCN1CCN(c2nc3ccccc3nc2NS(=O)(=O)c2ccc(NC(C)=O)cc2)CC1	rTrxR1 inhibitor inconclusive (no result: Coupling enz)
COc1ccc(/C=C2/C(=O)N(Cc3ccccc3)N=C2C)cc1	Gal4-VP16 FLuc inconclusive, RORgamma inh inconclusive
O=C1[C@@H]2C(c3cccnc3)=NO[C@@H]2C(=O)N1c1ccc(Br)cc1	rTrxR1 inhibitor 28µM
C/C(=N\NC(=O)c1cccc([N+](=O)[O-])c1)c1cccs1	Gal4-VP16 FLuc 6.3µM, RORgamma inh 4µM
C/C(=C\c1ccccc1F)C(=O)c1c(C)cc(C)[nH]c1=O	none
Cc1cc(-n2c(C)cc(C(=O)CCl)c2C)no1	Gal4-VP16 FLuc inconclusive, RORgamma inh 6.3µM, rTrxR1 inhibitor inconclusive
CCOc1ccccc1NC(=O)Cc1coc2c(C)c(C)ccc12	none (no result: Gal4-VP16 FLuc, RORgamma inh, GALK inhibitor, Coupling enz)
O=C(Cc1ccc(S(=O)(=O)N2CCOCC2)s1)Nc1ccccc1N1CCCC1	rTrxR1 inhibitor 11µM
CCN(c1ccccc1C(=O)O)S(=O)(=O)c1ccc2[nH]c(=O)[nH]c2c1	none (no result: GALK inhibitor)
CC(=O)NC12CC3CC(C)(C1)CC(NC(C)=O)(C3)C2	none
Cc1c(Cl)cccc1NC(=S)NC(=O)CCN1C(=O)c2ccccc2C1=O	Gal4-VP16 FLuc inconclusive, RORgamma inh 15.8µM
CCCN(C(=O)c1cc2c(=O)oc3ccccc3c2s1)c1ccc(CC)cc1	none (no result: Gal4-VP16 FLuc, RORgamma inh, GALK inhibitor, Coupling enz)
O=C(Nc1ccc2ccccc2c1)c1nc(S(=O)(=O)Cc2ccccc2F)ncc1Cl	rTrxR1 inhibitor 10µM (no result: Gal4-VP16 FLuc, RORgamma inh, GALK inhibitor, Coupling enz)
O=C(N/N=C/c1ccoc1)c1cccc([N+](=O)[O-])c1	Gal4-VP16 FLuc inconclusive, RORgamma inh 11µM (no result: Coupling enz)
CO[C@H]1/C=C/O[C@@]2(C)Oc3c(C)c(O)c4c(O)c(c(C=NN5CCN(C)CC5)c(O)c4c3C2=O)NC(=O)/C(C)=C\C=C\[C@H](C)[C@H](O)[C@@H](C)[C@@H](O)[C@@H](C)[C@H](OC(C)=O)[C@@H]1C	none (no result: Gal4-VP16 FLuc, RORgamma inh, GALK inhibitor, Coupling enz)
CCOc1ccccc1C(=O)NC1CC2CCCC(C1)N2Cc1ccc(C)cc1 (configuration not stated)	none
O=C(Nc1ccc2nc(-c3ccco3)[nH]c2c1)c1cccs1	RORgamma inh inconclusive, rTrxR1 inhibitor 70.8µM
C/C(=N\NC(=S)NCc1ccccc1)c1ccc2c(c1)OCCO2	Gal4-VP16 FLuc 8.9µM, RORgamma inh 2.8µM
O=C1NC2(CCCCC2)N=C1c1ccc(Br)cc1	Gal4-VP16 FLuc inconclusive, RORgamma inh 13µM
CNC(=O)c1[nH]cnc1C(=O)Nc1cccc(Cl)c1	none (no result: Gal4-VP16 FLuc, RORgamma inh, GALK inhibitor, Coupling enz)
CCC1CCCCN1CC(=O)Nc1cc(C)nn1-c1nc(C)cc(C)n1 (configuration not stated)	Gal4-VP16 FLuc 1.3µM, RORgamma inh 0.4µM
O=C(O)c1ccccc1N/N=C\c1ccnc2ccccc12	Gal4-VP16 FLuc inconclusive, RORgamma inh 5µM (no result: GALK inhibitor)
